This passage reports inhibition results from ChEMBL document CHEMBL1961873, “Compounds: GSK PKIS; Assays: Nanosyn kinase panel” (2012).

Assay [1] concerns Proto-oncogene tyrosine-protein kinase receptor Ret (Homo sapiens), P07949 [Y791F]. The conditions noted are these: at 1 µM.
For assay [2], the target named is Macrophage-stimulating protein receptor (Homo sapiens) (UniProt Q04912). Particulars: at 0.1 µM.
For assay [3] the target is unchanged. Particulars: at 1 µM.
The target in assay [4] is Proto-oncogene tyrosine-protein kinase ROS (Homo sapiens) (UniProt P08922). The conditions noted are these: at 0.1 µM.
The target is the same in assay [5]. The conditions noted are these: at 1 µM.
For assay [6], the target named is Proto-oncogene tyrosine-protein kinase Src (Homo sapiens) (UniProt P12931). Particulars: at 0.1 µM.
The target is the same in assay [7]. Particulars: at 1 µM.
The target in assay [8] is Tyrosine-protein kinase Srms (Homo sapiens) (UniProt Q9H3Y6). Particulars: at 0.1 µM.
Assay [9] shares this target. The conditions noted are these: at 1 µM.
Assay [10] has as its target Tyrosine-protein kinase SYK (Homo sapiens) (UniProt P43405). Particulars: at 0.1 µM.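 Note: reported percentages are mean inhibition values for SYK.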

Chain of Proto-oncogene tyrosine-protein kinase ROS (Homo sapiens) (P08922 whole entry): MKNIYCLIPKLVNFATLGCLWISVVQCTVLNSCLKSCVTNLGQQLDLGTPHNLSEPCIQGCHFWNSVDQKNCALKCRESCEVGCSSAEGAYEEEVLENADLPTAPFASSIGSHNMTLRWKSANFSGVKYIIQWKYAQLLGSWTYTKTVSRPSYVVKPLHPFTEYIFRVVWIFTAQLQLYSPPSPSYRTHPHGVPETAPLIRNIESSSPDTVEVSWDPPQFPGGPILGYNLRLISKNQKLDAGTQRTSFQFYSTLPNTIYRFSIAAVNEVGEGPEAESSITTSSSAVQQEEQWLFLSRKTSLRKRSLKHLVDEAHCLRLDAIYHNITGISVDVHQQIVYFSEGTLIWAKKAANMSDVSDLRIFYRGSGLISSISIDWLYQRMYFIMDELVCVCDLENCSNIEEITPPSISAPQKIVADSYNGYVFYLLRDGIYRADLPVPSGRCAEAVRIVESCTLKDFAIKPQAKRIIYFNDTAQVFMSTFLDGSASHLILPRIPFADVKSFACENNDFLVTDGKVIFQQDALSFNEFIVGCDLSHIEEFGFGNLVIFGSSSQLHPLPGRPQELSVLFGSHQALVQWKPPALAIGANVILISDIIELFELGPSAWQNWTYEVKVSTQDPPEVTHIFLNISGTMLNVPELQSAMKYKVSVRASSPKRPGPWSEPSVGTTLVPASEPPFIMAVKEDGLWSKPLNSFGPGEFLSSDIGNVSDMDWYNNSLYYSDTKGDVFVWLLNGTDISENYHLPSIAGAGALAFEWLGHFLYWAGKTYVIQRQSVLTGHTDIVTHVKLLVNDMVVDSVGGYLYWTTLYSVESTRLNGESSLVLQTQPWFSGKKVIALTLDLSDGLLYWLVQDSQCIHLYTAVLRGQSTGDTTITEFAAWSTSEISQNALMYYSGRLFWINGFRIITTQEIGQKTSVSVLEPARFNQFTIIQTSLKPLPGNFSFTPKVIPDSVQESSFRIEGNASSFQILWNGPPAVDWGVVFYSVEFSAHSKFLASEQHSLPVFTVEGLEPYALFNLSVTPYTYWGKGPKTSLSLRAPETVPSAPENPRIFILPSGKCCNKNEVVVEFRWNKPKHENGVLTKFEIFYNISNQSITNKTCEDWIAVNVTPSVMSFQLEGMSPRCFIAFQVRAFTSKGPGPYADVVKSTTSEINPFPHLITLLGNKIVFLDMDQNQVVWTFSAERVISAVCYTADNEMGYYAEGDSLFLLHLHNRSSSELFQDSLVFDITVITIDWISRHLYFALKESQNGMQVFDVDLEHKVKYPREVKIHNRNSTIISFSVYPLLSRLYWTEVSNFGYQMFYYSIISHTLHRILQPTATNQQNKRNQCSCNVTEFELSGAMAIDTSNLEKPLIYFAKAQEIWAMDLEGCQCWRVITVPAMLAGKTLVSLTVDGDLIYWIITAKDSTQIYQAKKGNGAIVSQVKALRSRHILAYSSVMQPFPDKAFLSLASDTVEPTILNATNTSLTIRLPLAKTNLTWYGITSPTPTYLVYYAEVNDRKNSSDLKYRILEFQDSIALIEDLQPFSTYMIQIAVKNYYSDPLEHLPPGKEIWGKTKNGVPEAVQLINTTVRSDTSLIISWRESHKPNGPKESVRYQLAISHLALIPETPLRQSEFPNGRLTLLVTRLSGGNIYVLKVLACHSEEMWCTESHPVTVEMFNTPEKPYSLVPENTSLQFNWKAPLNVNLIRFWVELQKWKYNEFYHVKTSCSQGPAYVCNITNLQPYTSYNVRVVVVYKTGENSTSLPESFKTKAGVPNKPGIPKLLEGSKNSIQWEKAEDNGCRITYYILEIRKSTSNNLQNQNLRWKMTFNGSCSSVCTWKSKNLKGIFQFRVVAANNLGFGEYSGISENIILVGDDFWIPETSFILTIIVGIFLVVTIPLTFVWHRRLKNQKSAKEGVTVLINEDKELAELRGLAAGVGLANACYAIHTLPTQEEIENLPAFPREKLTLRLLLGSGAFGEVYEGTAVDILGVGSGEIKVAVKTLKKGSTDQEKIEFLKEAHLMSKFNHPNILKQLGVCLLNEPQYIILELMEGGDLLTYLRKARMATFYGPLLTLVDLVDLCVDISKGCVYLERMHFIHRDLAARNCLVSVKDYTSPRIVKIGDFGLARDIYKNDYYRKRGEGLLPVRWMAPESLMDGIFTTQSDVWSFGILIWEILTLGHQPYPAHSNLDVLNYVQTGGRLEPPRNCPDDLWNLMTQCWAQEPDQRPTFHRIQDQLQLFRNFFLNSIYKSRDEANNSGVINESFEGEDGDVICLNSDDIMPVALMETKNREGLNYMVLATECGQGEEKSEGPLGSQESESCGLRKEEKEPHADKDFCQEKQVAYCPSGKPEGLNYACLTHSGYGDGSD
Chain of Macrophage-stimulating protein receptor (Homo sapiens) (Q04912 25-304 limits assumed): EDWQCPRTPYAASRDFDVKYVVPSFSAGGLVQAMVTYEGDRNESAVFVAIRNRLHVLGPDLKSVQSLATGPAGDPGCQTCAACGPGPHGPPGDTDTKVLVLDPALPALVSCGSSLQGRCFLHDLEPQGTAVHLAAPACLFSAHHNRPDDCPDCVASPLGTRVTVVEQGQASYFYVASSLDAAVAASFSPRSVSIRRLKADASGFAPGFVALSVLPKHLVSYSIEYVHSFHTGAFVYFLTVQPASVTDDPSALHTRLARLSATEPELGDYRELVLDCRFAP
Chain of Macrophage-stimulating protein receptor (Homo sapiens) (Q04912 310-1400 limits assumed): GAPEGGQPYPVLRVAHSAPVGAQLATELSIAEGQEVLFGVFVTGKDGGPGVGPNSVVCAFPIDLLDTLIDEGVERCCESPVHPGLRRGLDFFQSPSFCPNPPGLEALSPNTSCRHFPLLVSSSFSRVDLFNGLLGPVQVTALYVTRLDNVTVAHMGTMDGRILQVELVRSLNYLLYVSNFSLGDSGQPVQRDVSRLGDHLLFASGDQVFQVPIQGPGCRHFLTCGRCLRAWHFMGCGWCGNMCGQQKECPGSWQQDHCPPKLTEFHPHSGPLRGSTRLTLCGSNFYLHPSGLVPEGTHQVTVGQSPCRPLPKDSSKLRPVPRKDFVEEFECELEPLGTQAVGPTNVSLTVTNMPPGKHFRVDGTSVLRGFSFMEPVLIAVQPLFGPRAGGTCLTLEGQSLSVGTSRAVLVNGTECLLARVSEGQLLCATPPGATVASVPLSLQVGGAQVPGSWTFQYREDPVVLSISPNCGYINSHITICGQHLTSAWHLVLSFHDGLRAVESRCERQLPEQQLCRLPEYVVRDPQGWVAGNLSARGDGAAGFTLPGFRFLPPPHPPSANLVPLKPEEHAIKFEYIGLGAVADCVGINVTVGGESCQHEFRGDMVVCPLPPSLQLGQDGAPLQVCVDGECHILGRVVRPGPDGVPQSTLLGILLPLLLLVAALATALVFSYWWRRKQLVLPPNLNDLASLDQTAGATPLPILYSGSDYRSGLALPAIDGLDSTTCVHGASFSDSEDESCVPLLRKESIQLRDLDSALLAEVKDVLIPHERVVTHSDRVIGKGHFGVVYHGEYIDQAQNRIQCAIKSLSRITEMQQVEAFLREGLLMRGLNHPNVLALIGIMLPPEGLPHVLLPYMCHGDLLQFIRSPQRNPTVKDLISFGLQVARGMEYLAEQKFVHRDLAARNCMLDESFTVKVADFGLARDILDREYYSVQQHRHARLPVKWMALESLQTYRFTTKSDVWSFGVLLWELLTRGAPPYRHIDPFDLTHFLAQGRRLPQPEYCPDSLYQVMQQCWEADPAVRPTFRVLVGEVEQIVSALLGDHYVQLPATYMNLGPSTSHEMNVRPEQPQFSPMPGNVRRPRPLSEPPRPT
Chain of Proto-oncogene tyrosine-protein kinase receptor Ret (Homo sapiens), P07949 [Y791F] (P07949 whole entry Y791F): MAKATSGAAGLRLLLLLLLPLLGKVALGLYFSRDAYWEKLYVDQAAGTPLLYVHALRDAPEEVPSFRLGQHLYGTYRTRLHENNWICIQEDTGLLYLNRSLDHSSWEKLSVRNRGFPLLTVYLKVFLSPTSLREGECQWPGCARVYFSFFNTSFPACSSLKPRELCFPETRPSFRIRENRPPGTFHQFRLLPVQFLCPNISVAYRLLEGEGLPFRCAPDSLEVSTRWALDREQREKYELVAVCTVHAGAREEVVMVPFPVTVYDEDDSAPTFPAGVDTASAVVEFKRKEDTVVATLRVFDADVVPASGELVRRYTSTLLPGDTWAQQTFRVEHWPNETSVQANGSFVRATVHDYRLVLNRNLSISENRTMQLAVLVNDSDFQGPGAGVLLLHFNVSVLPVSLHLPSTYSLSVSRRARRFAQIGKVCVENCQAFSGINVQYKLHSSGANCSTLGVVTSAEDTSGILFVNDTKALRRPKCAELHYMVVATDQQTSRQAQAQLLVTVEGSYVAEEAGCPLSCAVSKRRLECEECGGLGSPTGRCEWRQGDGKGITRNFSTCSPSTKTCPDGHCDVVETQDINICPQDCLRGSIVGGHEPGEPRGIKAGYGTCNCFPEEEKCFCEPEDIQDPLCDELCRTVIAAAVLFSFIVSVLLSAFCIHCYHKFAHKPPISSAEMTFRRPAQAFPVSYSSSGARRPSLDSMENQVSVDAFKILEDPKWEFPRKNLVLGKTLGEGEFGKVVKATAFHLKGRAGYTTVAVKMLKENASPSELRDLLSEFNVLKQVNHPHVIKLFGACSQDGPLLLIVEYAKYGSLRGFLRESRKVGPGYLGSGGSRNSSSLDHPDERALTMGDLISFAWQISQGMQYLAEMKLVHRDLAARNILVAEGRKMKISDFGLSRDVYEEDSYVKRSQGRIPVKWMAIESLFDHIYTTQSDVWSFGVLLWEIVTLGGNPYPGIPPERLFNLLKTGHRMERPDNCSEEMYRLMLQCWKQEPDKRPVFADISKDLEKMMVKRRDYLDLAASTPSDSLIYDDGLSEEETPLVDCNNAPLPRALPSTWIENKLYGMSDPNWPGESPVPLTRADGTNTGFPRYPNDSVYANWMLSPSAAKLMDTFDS

What is called inhibition is the change of the read-out against control, counted positive when it falls. For the compound `COc1cc(C)c(N(C)C(=O)CN(C)C)cc1Nc1nc(Nc2cccc(F)c2C(N)=O)c2cc[nH]c2n1`, the inhibition came out at 0.99% in [1]; 5.06% in assay [2]; 8.44% in [3]; 15.3% in assay [4]; 51.2% in assay [5]; 3.62% in [6]. Moreover, the inhibition is 5.62% in [7], -0.25% in [8], -1.33% in assay [9] and -0.33% in [10].

Turning to `COc1cc2ncn(-c3cc(OCc4ccccc4C(F)(F)F)c(C(C)=O)s3)c2cc1OC`, the inhibition in assay [1] was determined as 12.8%; in [2], 2.88%; in assay [3] it was 20%; in assay [4], 0.39%; in assay [5], 7.62%; in [6], 6.86%. The inhibition in assay [7] is 6.06%; in assay [8], -2.02%; in [9] it was 0.82%; in assay [10], 0.3%.

`NS(=O)(=O)c1ccc(Nc2cc(-c3ccc(O)c(F)c3)n[nH]2)cc1`: the inhibition in [1] is 55.5%; in assay [2], -1.82%; in [3], 10.5%; in [4], 0.96%; in assay [5], 3.04%; in assay [6], -0.44%. Moreover, the inhibition is 8.59% in [7], -1.1% in assay [8], 1.72% in assay [9] and 3.87% in assay [10].

On to `O=C(Nc1n[nH]c2nc(-c3ccco3)ccc12)C1CC1`, for which the inhibition in assay [1] was 8.66%; in assay [2] it was -0.93%; in assay [3], 4.1%; in [4], 3%; in assay [5] it was 3.03%; in [6], -4.02%. The inhibition was 4.81% in assay [7], 1.77% in assay [8], 1.57% in assay [9] and -0.47% in assay [10].

Regarding `COc1ccc2ncn(-c3cc(O[C@H](C)c4ccccc4Cl)c(C(N)=O)s3)c2c1`, the inhibition in [1] worked out at 8.71%; in [2] it was 2.64%; in assay [3] it was 3.04%; in [4] it was 6.54%; in [5], 10.9%; in assay [6] it was 6.13%. Moreover, the inhibition in assay [7] was 5.73%; in assay [8], -3.68%; in assay [9], -2.35%; in assay [10] it was -1.79%.

Consider `CN(C)CCOc1ccc(-c2cc(-c3ccc4c(c3)CCC4=NO)c(-c3ccncc3)o2)cc1`, for which the inhibition was 9.08% in [1]; -0.03% in assay [2]; 22.4% in assay [3]; -1.28% in assay [4]; 0.64% in [5]; 1.1% in [6]. Also, the inhibition stood at 2.61% in assay [7], 3% in assay [8], 3.76% in assay [9] and 0.85% in assay [10].

Take `COc1cccc(/C=N/Nc2ncnc3c2cnn3-c2cccc(OC)c2)c1`: the inhibition is 6.96% in assay [1]; 0.75% in assay [2]; 4.77% in [3]; 5.15% in [4]; 8.27% in assay [5]; 7.02% in [6]. The inhibition is 17.5% in assay [7], -1.15% in [8], -3.63% in assay [9] and 2.69% in assay [10].

`CN(C)c1ccc2c(c1)/C(=C/Nc1ccc(S(N)(=O)=O)cc1)C(=O)N2`: the inhibition was 47% in assay [1]; -0.09% in assay [2]; 7.23% in assay [3]; 4.66% in [4]; 8.86% in assay [5]; -4.52% in assay [6]. In addition, the inhibition in [7] amounted to 27.4%; in assay [8], 1.2%; in assay [9] it was 3.48%.

For `COc1cccc(-n2cnc3c(N/N=C/c4ccncc4)ncnc32)c1`, the inhibition in [1] is 32.8%; in [2], 0.89%; in assay [3], 0.14%; in assay [4], -1.03%; in [5] it was 4.38%; in [6] it was 12.5%. Moreover, the inhibition was 50.4% in assay [7], 2.47% in [8], 6.19% in [9] and 1.9% in assay [10].

With `NCc1ccc(-n2c(-c3nonc3N)nc3cnccc32)cc1`, the inhibition in [1] came to 7.16%; in [2], 2.95%; in assay [3], 2.64%; in assay [4], 15.3%; in [5], 33%; in assay [6], 9.83%. Moreover, the inhibition in [7] was 9.77%; in [8], -2.58%; in [9], -2.9%; in assay [10], -3.99%.

Take `COc1cc(N2CCN(C(C)C)CC2)ccc1Nc1nc(Nc2ccc(F)cc2C(=O)NC[C@@H](O)CO)c2cc[nH]c2n1`: the inhibition came out at 13.9% in assay [1]; 7.42% in assay [2]; 2.76% in assay [3]; 17.8% in assay [4]; 60% in assay [5]; 3.75% in assay [6]. Also, the inhibition in assay [7] was 9.14%; in assay [8], -2.12%; in assay [9], -0.49%; in [10], -1.02%.

Regarding `CN1CCN(CCCNc2nc3ccc(Oc4ccc(NC(=O)Nc5cc(C(F)(F)F)ccc5F)cc4)cc3[nH]2)CC1`, the inhibition was 83.9% in [1]; -2.7% in assay [2]; 5.53% in assay [3]; 5.6% in assay [4]; 9.76% in [5]; 4.89% in assay [6]. Moreover, the inhibition in [7] was determined as 3.58%; in assay [8], 2.32%; in assay [9] it was 0.43%; in assay [10], 0.25%.

With `NC(=O)Cc1ccccc1Oc1nccc(-c2c(-c3ccc(F)cc3)ncn2C2CCNCC2)n1`, the inhibition was 4.66% in assay [1]; -4.83% in assay [2]; 4.24% in [3]; 6.52% in assay [4]; 7.32% in assay [5]; 1.88% in [6]. Besides, the inhibition in assay [7] is 5.52%; in assay [8] it was -1.62%; in assay [9], -0.3%; in assay [10], -2.13%.

Consider `COc1ccc2cc(-c3c(-c4ccncc4)nc(-c4ccc([S+](C)[O-])cc4C)n3C)ccc2c1` (centres undefined), for which the inhibition stood at 28.3% in assay [1]; 3.56% in assay [2]; 4.22% in assay [3]; 2.09% in [4]; 6.31% in [5]; 2.64% in assay [6]. Besides, the inhibition in assay [7] is 3.54%; in assay [8], 1.97%; in assay [9], 6.78%; in assay [10], -0.12%.

`NS(=O)(=O)c1ccc(N/N=C2\C(=O)Nc3ccc(-c4cnco4)cc32)cc1`: the inhibition in assay [1] stood at 31.9%; in assay [2], 7.46%; in [3] it was 4.84%; in [4], 6.83%; in assay [5], 9.22%; in [6], 3.76%. The inhibition in assay [7] was determined as 20.5%; in assay [8], 0.38%; in assay [9], 0.29%; in assay [10], 0.72%.

As for `CN(c1ccc(NC(=O)Nc2c(Cl)cccc2Cl)cc1)c1ccnc(Nc2cccc(CS(C)(=O)=O)c2)n1`, the inhibition was 64.8% in [1]; 68.8% in assay [2]; 82.1% in [3]; 14.8% in assay [4]; 33.5% in assay [5]; 40.7% in assay [6]. Besides, the inhibition in assay [7] is 65.4%; in assay [8] it was 2.98%; in assay [9] it was 3.99%; in assay [10] it was 2.77%.

In the case of `COc1cc(Nc2ncc3c(C)nc(-c4cccc(C(F)(F)F)c4)n3n2)cc(OC)c1OC`, the inhibition in assay [1] is 31.8%; in [2], -0.28%; in [3], 6.04%; in assay [4] it was 6.64%; in assay [5] it was 10.5%; in assay [6], 22.6%. In addition, the inhibition in assay [7] was 74.4%; in assay [8] it was 1.58%; in [9] it was 0.29%; in [10], -1.19%.
